Compounds with a hit are over-represented: about 3% of the library has one in this group of screens.
PAX8 reporter – PAX8 transcriptional activity inhibition. RMG-I TPO-luciferase reporter, SteadyGlo, 24 h. inhibition, % at 12.6 µM. 1.2% of 360,000 active;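 active = mean replicate inhibition at least 60% with every replicate also reaching 60%; inconclusive = only one of the two criteria is met; inactive = mean below 60% and not all replicates reaching 60%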;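 also: luciferase light reporting Pax8 driven TPO promoter activity; plate controls were median of neutral control wells for no effect and mitoxantrone controls for full effect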
Peg3 prom inh-1 – inhibitors of Peg3 promoter. 1.7% of 360,000 active. HeLa PEG-Prom luciferase reporter, luminescence, overnight. inhibition, % at 20 µM;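 active = inhibition of at least 50% at 20 µM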
TRPM1 prom inh – reduces MITF-dependent TRPM1 promoter luciferase signal; SK-MEL-5 TRPM1 promoter luciferase, 24 h; inhibition, % at 12.5 µM; 0.83% of 330,000 active; AID 488899;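 active = mean inhibition across replicates of 60% or more, whatever share of single replicates reaches that level; inconclusive = some that reach 60%, reason not given; inactive = mean inhibition across replicates below 60%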
ABHD5 PLIN5 PPI – ABHD5-PLIN5 protein interaction inhibition; inhibition, % at 4 µM; AID 602281; Split G. princeps luciferase complementation, luminescence, 4 h; Q00G26+Q8WTS1; 0.78% of 360,000 active;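 active = inhibition above the mean inhibition across every tested compound plus 3 SD, cut at about 22% in these data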;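 also: 0% = DMSO only wells and the 100% control is not disclosed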
Target sequence (Q00G26 whole entry, looked up): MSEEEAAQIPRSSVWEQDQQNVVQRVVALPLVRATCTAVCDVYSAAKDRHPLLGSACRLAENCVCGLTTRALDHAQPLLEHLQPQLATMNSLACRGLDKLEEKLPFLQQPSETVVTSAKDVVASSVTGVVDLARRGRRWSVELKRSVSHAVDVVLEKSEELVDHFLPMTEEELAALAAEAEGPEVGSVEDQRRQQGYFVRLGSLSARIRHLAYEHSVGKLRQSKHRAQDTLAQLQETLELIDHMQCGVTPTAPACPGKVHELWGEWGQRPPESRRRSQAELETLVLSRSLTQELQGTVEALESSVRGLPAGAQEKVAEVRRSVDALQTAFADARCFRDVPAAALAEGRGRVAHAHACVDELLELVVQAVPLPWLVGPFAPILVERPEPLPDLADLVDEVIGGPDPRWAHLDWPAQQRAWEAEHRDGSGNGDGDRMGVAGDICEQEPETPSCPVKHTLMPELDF
Target sequence (Q8WTS1 whole entry, looked up): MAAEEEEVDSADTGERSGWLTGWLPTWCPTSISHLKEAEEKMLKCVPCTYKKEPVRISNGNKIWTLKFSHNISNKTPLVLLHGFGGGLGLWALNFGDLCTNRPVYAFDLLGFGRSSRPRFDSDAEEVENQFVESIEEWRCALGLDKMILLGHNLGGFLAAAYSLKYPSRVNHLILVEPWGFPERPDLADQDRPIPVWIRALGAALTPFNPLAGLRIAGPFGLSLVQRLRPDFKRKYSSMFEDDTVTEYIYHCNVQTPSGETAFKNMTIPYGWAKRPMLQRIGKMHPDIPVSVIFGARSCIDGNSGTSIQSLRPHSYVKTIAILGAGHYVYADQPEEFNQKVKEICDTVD
Shn3 3UTR inh – reduces Shn3 3'UTR luciferase signal in osteoblasts; Clone20 osteoblast Shn3 3'UTR firefly luciferase, 24 h; inhibition, % at 12.5 µM; 0.52% of 360,000 active; AID 588674;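 active = mean inhibition of at least 75% with every replicate also reaching 75%; inconclusive = mean inhibition at least 75% but some replicate below; inactive = mean inhibition below 75%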;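 also: 0% = median of neutral control wells and 100% = pilot-screen positive control compound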
EWS-Fli inh – inhibitors of EWS/Fli oncoprotein transcriptional activity | A673 NR0B1-luciferase reporter, viability-normalised | inhibition, % at 12.6 µM | 0.67% of 350,000 active;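 active = mean inhibition of at least 50% after viability correction, with every replicate also passing that limit; inconclusive = mean reaches 50% but only one of two replicates passes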;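 also: firefly luciferase signal divided by Alamar Blue viability fluorescence both relative to DMSO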
Peg3 prom inh-2 – Peg3 promoter inhibition confirmation. 84% of 1,300 active. HeLa PEG-Prom luciferase reporter, luminescence, overnight. AID 602417. inhibition, % at 20 µM. shares compounds with Peg3 prom inh-1;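 active = at 20 µM dose, 40% or more inhibition averaged across four replicates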
The depositor's hits bear a star.

What do the screens show for `O=C(c1cccnc1)N1CC(=O)N2[C@H](CO)[C@@H](c3ccc(/C=C/c4ccccc4)cc3)[C@@H]2C1`?
PAX8 reporter: -1; EWS-Fli inh: 2

Results for c1cc2c3c(cccc3c1)NC1(CCC3(CC1)Nc1cccc4cccc(c14)N3)N2 ?
PAX8 reporter: 37; Peg3 prom inh-1: 76*; TRPM1 prom inh: -18; ABHD5 PLIN5 PPI: 12; Shn3 3UTR inh: -17; EWS-Fli inh: 9; Peg3 prom inh-2: 75*

How did Cc1ccc(S(=O)(=O)N2CCOCC2)cc1C(=O)Nc1nc(-c2ccccn2)cs1 do in these assays?
PAX8 reporter: 51; Peg3 prom inh-1: 26; ABHD5 PLIN5 PPI: -11; Shn3 3UTR inh: 76; EWS-Fli inh: -1

How did CC(C)C(=O)Nc1ccc2c(c1)C(=O)N(C)[C@H]1CC[C@@H](CC(=O)Nc3ccccc3)O[C@@H]1CO2 do in these assays?
PAX8 reporter: 3; EWS-Fli inh: 3

How did CC(=O)N(C)C[C@@H]1Oc2ncc(C#C[C@@H](C)O)cc2C(=O)N([C@H](C)CO)C[C@H]1C do in these assays?
EWS-Fli inh: -10

Results for CCN(C(=O)CSc1nc2n[nH]c(C)c2c(=N)n1-c1ccc(Cl)c(C)c1)c1cccc(C)c1 ?
PAX8 reporter: 58; Peg3 prom inh-1: 72*; TRPM1 prom inh: 19; ABHD5 PLIN5 PPI: -4; Shn3 3UTR inh: 27; EWS-Fli inh: 21; Peg3 prom inh-2: 49*

How did CCCC#Cc1cnc2c(c1)C(=O)N([C@@H](C)CO)C[C@@H](C)[C@@H](CN(C)C(=O)c1cccc(F)c1)O2 do in these assays?
PAX8 reporter: -17; EWS-Fli inh: -7

Results for CCOc1ccccc1N1CCN(Cc2cccc(OC)c2O)CC1 ?
Peg3 prom inh-1: 14; TRPM1 prom inh: -2; ABHD5 PLIN5 PPI: 10; Shn3 3UTR inh: 26

What do the screens show for `COc1ccc(S(=O)(=O)N(C)C[C@@H]2OCc3ccccc3-c3ccccc3C(=O)N([C@H](C)CO)C[C@@H]2C)cc1`?
EWS-Fli inh: 7

What do the screens show for `CSc1ccc(CN(C)CC(=O)Nc2cccc(Br)c2)cc1`?
PAX8 reporter: 14; Peg3 prom inh-1: 7; TRPM1 prom inh: 0; ABHD5 PLIN5 PPI: -4; Shn3 3UTR inh: 19; EWS-Fli inh: 16

Results for CN(C)c1c([N+](=O)[O-])cc(N2C(=O)C=CC2=O)cc1[N+](=O)[O-] ?
Peg3 prom inh-1: 104*; TRPM1 prom inh: 63*; ABHD5 PLIN5 PPI: 7; Shn3 3UTR inh: 35; Peg3 prom inh-2: 96*

Results for C=CCc1cccc(/C=N/NC(=O)C(C)Nc2cccc(C)c2)c1O (stereo not given) ?
PAX8 reporter: 11; Peg3 prom inh-1: 50*; TRPM1 prom inh: 14; ABHD5 PLIN5 PPI: 1; Shn3 3UTR inh: -2; EWS-Fli inh: 17; Peg3 prom inh-2: 44*

Results for CN1CCN(C(=O)C[C@H]2CC[C@@H]3[C@H](COC[C@H](O)CN3Cc3cccc(F)c3)O2)CC1 ?
PAX8 reporter: -11; EWS-Fli inh: -6

What do the screens show for `COc1ccc(C(NC(C)=O)c2ccc3cccnc3c2O)c(OC)c1` (stereo not given)?
Peg3 prom inh-1: 61*; TRPM1 prom inh: 63*; ABHD5 PLIN5 PPI: -8; Shn3 3UTR inh: 90*; Peg3 prom inh-2: 65*

How did CC1CC(C)C(=O)C(C(CC2CC(=O)NC(=O)C2)OC(=O)CC(=O)c2ccccc2)C1 (stereo not given) do in these assays?
PAX8 reporter: 85*; Peg3 prom inh-1: 81*; TRPM1 prom inh: 55; ABHD5 PLIN5 PPI: -13; Shn3 3UTR inh: 64; EWS-Fli inh: 2; Peg3 prom inh-2: 83*

How did CCNC(=O)c1c(NC(=O)c2cc(-c3cc(C)ccc3O)n[nH]2)sc2c1CCCC2 do in these assays?
PAX8 reporter: -7; Peg3 prom inh-1: 60*; TRPM1 prom inh: -13; ABHD5 PLIN5 PPI: 1; Shn3 3UTR inh: -12; Peg3 prom inh-2: 17

Results for CC(C)c1ccc(NC(=O)Nc2nc(C(C)N)cs2)cc1 (stereo not given) ?
PAX8 reporter: 14; Peg3 prom inh-1: 86*; ABHD5 PLIN5 PPI: 2; Shn3 3UTR inh: -12; EWS-Fli inh: 5; Peg3 prom inh-2: 90*

Results for Cc1noc(C)c1NC(=O)N(C)C[C@H]1OCCCC[C@@H](C)Oc2ccc(N(C)C)cc2C(=O)N([C@H](C)CO)C[C@H]1C ?
PAX8 reporter: -7; EWS-Fli inh: 3

How did C[C@@H]1CN([C@@H](C)CO)C(=O)c2cccc(NC(=O)Nc3ccccc3)c2O[C@@H]1CN(C)C(=O)Nc1ccc(F)cc1 do in these assays?
PAX8 reporter: 0; EWS-Fli inh: -2

How did CCCCCCCNC(=O)C1(CC2CC(c3ccccc3)=NO2)CCNCC1 (stereo not given) do in these assays?
PAX8 reporter: 15; Peg3 prom inh-1: 94*; TRPM1 prom inh: -1; ABHD5 PLIN5 PPI: 8; Shn3 3UTR inh: -7; EWS-Fli inh: 1; Peg3 prom inh-2: 79*

What do the screens show for `CCN1C=CC(=C2C(=O)c3ccccc3C2=O)C=C1`?
Peg3 prom inh-1: 97*; TRPM1 prom inh: 100*; ABHD5 PLIN5 PPI: 3; Shn3 3UTR inh: inconclusive; Peg3 prom inh-2: 90*

Results for CN(C)CCNc1ncnc2c1ncn2[C@H]1CN(Cc2ccc(-c3ccccc3)cc2)C[C@@H](CO)O1 ?
PAX8 reporter: 20; Peg3 prom inh-1: 80*; ABHD5 PLIN5 PPI: -3; Shn3 3UTR inh: 3; EWS-Fli inh: 2; Peg3 prom inh-2: 75*

Results for CC(=O)NC(c1ccc2ccccc2c1)c1ccc2cccnc2c1O (stereo not given) ?
PAX8 reporter: 93*; Peg3 prom inh-1: 64*; TRPM1 prom inh: 49; ABHD5 PLIN5 PPI: 14; Shn3 3UTR inh: 85*; EWS-Fli inh: 40; Peg3 prom inh-2: 71*

Results for NC(c1csc(Nc2nccc(C(F)(F)F)n2)n1)C1CCCCC1 (stereo not given) ?
PAX8 reporter: 3; Peg3 prom inh-1: 83*; ABHD5 PLIN5 PPI: 3; Shn3 3UTR inh: 3; EWS-Fli inh: -9; Peg3 prom inh-2: 94*

What do the screens show for `Cc1cc(CSc2ccccc2)ccc1NC(=O)c1ccc(Br)cc1`?
PAX8 reporter: 8; Peg3 prom inh-1: 54*; TRPM1 prom inh: 4; ABHD5 PLIN5 PPI: -3; Shn3 3UTR inh: 16; EWS-Fli inh: -9; Peg3 prom inh-2: 23

Results for COc1ccc(CCNc2ccc(C(CC(N)=O)NC(=O)c3ccc(Br)cc3)cc2[N+](=O)[O-])cc1 (stereo not given) ?
PAX8 reporter: 3; Peg3 prom inh-1: 69*; TRPM1 prom inh: 2; ABHD5 PLIN5 PPI: 0; Shn3 3UTR inh: 39; EWS-Fli inh: -13; Peg3 prom inh-2: 19

Screening data: PubChem BioAssay, several laboratories
